According to PubChem BioAssay (NCI):
Compounds without any hit were thinned out: in the full panel of roughly 83,000, 20% have a hit.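 96-well plates, one dose, 48 hours. Percent growth reported; active if below 10.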 Unmarked numbers belong to inactive results. The source made the active and inactive calls.

system: OVCAR-4 ovarian; experiment: NCI-60 one-dose screen, 48 h (100 = growth as untreated, 0 = no growth, -100 = all killed); conditions: 10 µM

| SMILES | growth |
| --- | --- |
| COc1cc(/C=C/c2cc(/C=C/c3ccc(O)c(OC)c3)[nH]c(=O)n2)ccc1O | 54% |
| O=C1CSC(=S)N1/N=C/c1ccc(Cl)s1 | 119% |
| COc1ccc(-c2onc(N)c2-c2cc(OC)c3c(c2)OCO3)cc1 | 61.9% |
| COc1cc(/C=C/c2cc(/C=C/c3ccc(O)c(OC)c3)n(C(=O)Nc3ccc(C)cc3)n2)ccc1O | 16.1% |
| COc1cc(NC(=O)Nc2cnc(Nc3ccc(N4CCOCC4)cc3)nc2Oc2cccc(OC)c2)cc(OC)c1 | 13.7% |
| CC(=O)N[C@H](C(=O)N[C@@H](CCCNC(=N)N)C(=O)N[C@@H](CCCCN)C(=O)N[C@@H](CCCNC(=N)N)C(=O)NC(C(=O)N[C@@H](CC(C)C)C(=O)N[C@@H](CCCNC(=N)N)C(=O)N[C@@]1(C)CCC/C=C\CCC[C@@](C)(C(=O)N[C@@H](CCCNC(=N)N)C(=O)N[C@@H](CCC(=O)O)C(=O)N[C@@H](CC(C)C)C(=O)N[C@H](C(=O)N[C@@H](CCC(=O)O)C(N)=O)C(C)C)NC(=O)[C@H](CCC(N)=O)NC(=O)[C@H](CC(C)C)NC(=O)[C@H](CC(C)C)NC1=O)[C@@H](C)O)C(C)C (some centres not stated) | 75.9% |
| Oc1ccc(/C=N/N=C2c3ccccc3-c3ccccc32)c(O)c1 | 60.4% |
| C[C@@H](C[C@H](CCO)c1ccccc1)c1ccc2ccccc2c1 | -81% (active) |

system: SK-OV-3 ovarian; experiment: as above; conditions: 10 µM

| SMILES | growth |
| --- | --- |
| Oc1cccc(-c2nc3sccn3c2-c2ccncn2)c1 | 88.4% |
| CCOC(=O)c1cc(C(=O)c2cc(OC)c(OC)c(OC)c2)n2ccc(-c3cc[n+](CC(=O)c4cc(OC)c(OC)c(OC)c4)cc3)cc12 | 99.3% |
| C[C@H]1[C@H](OC(=O)CCC(=O)O)O[C@@H]2O[C@]3(C)CC[C@H]4[C@H](C)CC[C@@H]1[C@@]24OO3 | 92.9% |
| COc1ccc(C(=O)N/N=C/c2cc(C(F)(F)F)ccc2Cl)cc1 | 99.8% |
| COc1ccc(-c2cc(-c3ccc(Cl)cc3)nc(SCCCC(=O)NO)n2)cc1OC | 0.0102% (active) |
| CCC(=O)OC1CCC2C3CCC(=O)OC3C(C)(CCC(=O)O)CC12C (configuration not stated) | 51.6% |
| OCC1OC(n2ccc3c(NO)ncnc32)C(O)C1O (configuration not stated) | 1.15% (active) |
| CC(C)(C)c1ccc(S(=O)(=O)N[C@H]2CC[C@H]3[C@@H]4CCc5cc(O)c([N+](=O)[O-])cc5[C@H]4CC[C@]23C)cc1 | 47.7% |
| COc1cc(-c2nn(-c3cccc(NC(=O)CCNc4ccc(N5CCOCC5)cc4)c3)cc2-c2ccncc2)ccc1Cl | 34.7% |
| COc1cc(-c2nn(-c3cccc(NC(=O)CN4CCOCC4)c3)cc2-c2cccnc2)ccc1Cl | 95.8% |
| O=C(CCCSc1nc(-c2ccccc2)cc(-c2ccc(Cl)cc2)n1)NO | 11.7% |
| CC(C)N(CCOc1cccc(-c2nc3sccn3c2-c2ccnc(S(C)(=O)=O)n2)c1)C(C)C | 85.7% |
| O=C(CCC(C(=O)c1ccccc1)c1ccccc1)c1ccccc1 (configuration not stated) | 74.3% |
| COc1ccc(-c2csc(NC(=O)c3ccc(Cc4n[nH]c(=O)c5cccnc45)cc3)n2)cc1 | 95.1% |
| COc1cc(-c2nn(-c3cccc(NC(=O)CCN4CCN(Cc5ccccc5)CC4)c3)cc2-c2ccncc2)ccc1Cl | 22.3% |
| COc1cc2cc(Oc3ccc(NC(=O)c4cc(C(F)(F)F)cc(C(F)(F)F)c4)cc3)c(C)nc2cc1OC | 44.5% |
| C[C@]12CCC3c4ccc(O)cc4C[C@@H](CCCCCCCCCS(=O)CCCC(F)(F)C(F)(F)F)C3C1CC[C@@H]2O (some centres not stated) | 103% |
| Cc1cc(Cl)ccc1Nc1nc(C(F)(F)F)ccc1C(=O)N/N=C/c1cccc(O)c1 | 38.8% |
| COc1cc(C(=O)/C=C/c2c[nH]c3ccccc23)cc(OC)c1OC | 17.7% |
| CCOC(=O)CC(S(=O)(=O)c1ccccc1)S(=O)(=O)c1ccccc1 | 112% |
| CCNCC(=O)Nc1ccc(C(=O)OCC)cc1 | 99.8% |
| CCCc1cn(CC(=O)Nc2nc3ccccc3s2)nn1 | 110% |
| COc1cc2cc(Oc3ccc(NC(=O)Nc4ccc(Cl)c(C(F)(F)F)c4)cc3)c(C)nc2cc1OC | -4.09% (active) |
| COc1cc(/C=C2\CCCC3=C2NC(N)=NC3c2cc(OC)c(OC)c(OC)c2)cc(OC)c1OC (configuration not stated) | 7.16% (active) |
